The text below walks through data of the supplement of paper PMC3334620.

Whole data set: some 33,000 sequences, median “E-score (-0.5 to 0.5)” near -0.016, cut for the highest 2% near 0.32. This excerpt belongs to a sample that is enriched for the highest values.

The test concerns the target T1, Stp1 (UniProt B3LFK1).
T1 sequence: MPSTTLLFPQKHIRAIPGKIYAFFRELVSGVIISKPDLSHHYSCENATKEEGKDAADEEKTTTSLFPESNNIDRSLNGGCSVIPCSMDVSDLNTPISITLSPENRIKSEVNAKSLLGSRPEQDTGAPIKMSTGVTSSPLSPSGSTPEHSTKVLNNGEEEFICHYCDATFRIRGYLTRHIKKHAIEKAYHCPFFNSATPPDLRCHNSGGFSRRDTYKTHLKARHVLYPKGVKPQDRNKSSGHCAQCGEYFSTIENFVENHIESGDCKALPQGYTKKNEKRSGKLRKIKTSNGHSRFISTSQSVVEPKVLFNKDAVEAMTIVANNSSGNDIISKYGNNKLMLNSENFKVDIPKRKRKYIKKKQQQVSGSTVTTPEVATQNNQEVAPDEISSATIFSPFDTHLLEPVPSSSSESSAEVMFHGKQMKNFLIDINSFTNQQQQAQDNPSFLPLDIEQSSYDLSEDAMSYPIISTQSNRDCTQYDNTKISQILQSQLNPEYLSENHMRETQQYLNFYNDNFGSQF
The test is described as follows: PBM E-score (8-mer binding enrichment) (E-score (-0.5 to 0.5)); higher = stronger / more preferred TF binding. Conditions: protein concentration: 200 nM; construct: GST-full length. On the procedure:
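Universal 'all 10-mer' protein binding microarrays (Agilent AMADID 015681) probed with GST-tagged S. cerevisiae TFs (full-length or DBD) made by in vitro transcription/translation (PURExpress), about 100-200 nM. Bound TF was detected with fluorescent anti-GST. Each ungapped 8-mer (which stands for itself and its reverse complement) is scored by the PBM enrichment score (E-score), a modified Wilcoxon-Mann-Whitney statistic from -0.5 to +0.5, computed with the Universal PBM Analysis Suite. Scale: above 0.35 generally sequence-specific binding.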
Turning to TGGCTTAA, the “PBM E-score” value came out at 0.193.
To CCCCTAAA belongs -0.228; to TACGGCCA, 0.214; to CTAGTGCC, 0.301.
To CATTCTCG belongs 0.128.
To AGCTTCAC belongs -0.221; to ACGGCTGG, 0.139; to CTCGGCAG, 0.117.
For CGCGCGAC, the “PBM E-score” value turned out to be 0.12.
To ACGGAGCT belongs 0.087.
The value for CGGCGTAA was 0.39.
To CAGCCGCG belongs 0.259.
With CGATAATC, the “PBM E-score” value is -0.128.
To GTCGGCAC belongs 0.172.
The value for AGAGCCGA was 0.225; that for AACCGTGG was -0.00732.
Turning to ACCGTTTA, the “PBM E-score” value is 0.168.
The value for AGTACGGA was 0.154; that for CCTCGGGA was -0.121.
To AGCCGCTG belongs 0.0781; to GCCGCGTA, 0.465.
To ACCGCTCC belongs -0.223; to CCCTATTC, -0.0984; to CCCGCAGA, 0.06.
In the case of GTTATAAA, the “PBM E-score” value was 0.0721.
The value for ACCGCACC was 0.0883; that for GCCGCACC was 0.449; that for AGGCGGGG was 0.023.
The value for GAAACCTA was -0.22; that for GGGCGCCA was 0.309.
To CAGCACGC belongs 0.145; to CCGCGGAA, 0.183; to GAGATTAC, -0.0779.
CATTGCCC: the “PBM E-score” value was 0.0291.
The value for CCCGCAAC was 0.097; that for GAGCGGAA was 0.141; that for ATTGCTAC was 0.0429.
To CGCCGTCC belongs 0.443.
To CCGTTTAA belongs 0.349.
In the case of CAAGGCAA, the “PBM E-score” value amounted to 0.264.
On to GCACTAAC, for which the “PBM E-score” value is 0.042.
The value for TCTCGAGA was -0.01; that for GCGCCTCA was 0.401.
To AACAGCCG belongs 0.255.
To AGGCGGGA belongs -0.183; to ATATCGCG, 0.127; to AAAACGCC, 0.386.
Turning to CCTCACCA, the “PBM E-score” value stood at -0.0872.
To CGCCGCGC belongs 0.487; to CTCTACCA, -0.0433.
To ACCGCATA belongs 0.0344; to GAGGGTAA, -0.0792; to GTCTACAA, -0.0248.
As for ACACGGCC, the “PBM E-score” value was found to be 0.344.
With ATGCGGAG, the “PBM E-score” value was -0.0518.
The value for ACCGCCGA was 0.0744; that for GCCTGGAA was -0.133.
On to AGAGGCAT, for which the “PBM E-score” value was 0.242.
To CACTGCCC belongs -0.071; to GTTCAAAC, 0.323; to CAACCAGG, -0.196.
The value for ACCACGGG was -0.0439; that for AGCACGGC was 0.451; that for AGCACCAC was -0.134.
The value for TGGACAAA was -0.0269.
For the sequence AGCCGTGA, the “PBM E-score” value turned out to be 0.343.
The value for AGCTACTG was -0.229; that for GTCGCCGA was 0.0933.
To AGAGAGCA belongs -0.213; to ATAAAGGA, -0.201; to CCAGGCGG, -0.0554.
The value for CCCTAGGA was -0.314.
In the case of AGCCTATG, the “PBM E-score” value was -0.0976.
To ACCTTTCC belongs -0.194; to CCGCGACG, 0.197.
In the case of ATTCTAAG, the “PBM E-score” value was 0.126.
To CTCAGAAG belongs -0.0989; to ATGCCGAC, 0.0658.
The value for CAGCCGTA was 0.306.
The value for ATTCTACA was 0.221.
Take GCGGCAAA: the “PBM E-score” value came to 0.383.
The value for AATCTTCG was 0.196; that for AGACGGCC was 0.121; that for CAAGTCGG was -0.0998.
With GCGTTGAA, the “PBM E-score” value stood at 0.138.
As to TGCCAGCA, the “PBM E-score” value is 0.01.
To CCTGGACA belongs -0.187; to ACATGCCG, 0.369.
Take AGTGGCAA: the “PBM E-score” value was 0.162.
The value for GGCATCGA was 0.327.
For GCGCCCTA, the “PBM E-score” value turned out to be 0.342.
To TCACGGCA belongs 0.401.
The value for ACTCCGCG was 0.068; that for CCAACGGC was 0.316.
The value for ACGGCTCA was 0.403; that for CTCGCCAC was -0.0166.
With CAGACGGA, the “PBM E-score” value came out at 0.0941.
To CCTGGGCC belongs -0.181.
With CTTTTTGC, the “PBM E-score” value is 0.0819.
Take AGCGGCGA: the “PBM E-score” value is 0.386.
To ATGCCGGA belongs 0.0395; to CACAGAAA, -0.00471.
To GTCGGCTA belongs -0.0709.
To ACGCGCGG belongs 0.316; to AGCGCAGC, -0.112; to AGCCGTAA, 0.31.
CGCGCGAG: the “PBM E-score” value is 0.239.
For the sequence AGTGGCAC, the “PBM E-score” value came out at 0.209.
The value for AATAGTAA was 0.0925; that for CCAAACGC was 0.0617.
